Experimental findings from ChEMBL document CHEMBL3988442, “University of Dundee, Small-Polar-MMV Screening Library” (2021) are described below.

Holding throughout (parameters): scale not given: direction of the effect not stated beside the values
For assay [1], the target named is Protein translocase subunit SecA (Escherichia coli (strain K12)) (UniProt P10408). Briefly: Assay to Identify E. coli SecA ATPase Inhibitors. It counts as functional. Conditions: 30 µM.
In assay [2] the target is T1, Ubiquitin-activating enzyme e1, putative (Leishmania donovani (strain BPK282A1)) (UniProt E9BSI1).
T1 sequence (whole entry): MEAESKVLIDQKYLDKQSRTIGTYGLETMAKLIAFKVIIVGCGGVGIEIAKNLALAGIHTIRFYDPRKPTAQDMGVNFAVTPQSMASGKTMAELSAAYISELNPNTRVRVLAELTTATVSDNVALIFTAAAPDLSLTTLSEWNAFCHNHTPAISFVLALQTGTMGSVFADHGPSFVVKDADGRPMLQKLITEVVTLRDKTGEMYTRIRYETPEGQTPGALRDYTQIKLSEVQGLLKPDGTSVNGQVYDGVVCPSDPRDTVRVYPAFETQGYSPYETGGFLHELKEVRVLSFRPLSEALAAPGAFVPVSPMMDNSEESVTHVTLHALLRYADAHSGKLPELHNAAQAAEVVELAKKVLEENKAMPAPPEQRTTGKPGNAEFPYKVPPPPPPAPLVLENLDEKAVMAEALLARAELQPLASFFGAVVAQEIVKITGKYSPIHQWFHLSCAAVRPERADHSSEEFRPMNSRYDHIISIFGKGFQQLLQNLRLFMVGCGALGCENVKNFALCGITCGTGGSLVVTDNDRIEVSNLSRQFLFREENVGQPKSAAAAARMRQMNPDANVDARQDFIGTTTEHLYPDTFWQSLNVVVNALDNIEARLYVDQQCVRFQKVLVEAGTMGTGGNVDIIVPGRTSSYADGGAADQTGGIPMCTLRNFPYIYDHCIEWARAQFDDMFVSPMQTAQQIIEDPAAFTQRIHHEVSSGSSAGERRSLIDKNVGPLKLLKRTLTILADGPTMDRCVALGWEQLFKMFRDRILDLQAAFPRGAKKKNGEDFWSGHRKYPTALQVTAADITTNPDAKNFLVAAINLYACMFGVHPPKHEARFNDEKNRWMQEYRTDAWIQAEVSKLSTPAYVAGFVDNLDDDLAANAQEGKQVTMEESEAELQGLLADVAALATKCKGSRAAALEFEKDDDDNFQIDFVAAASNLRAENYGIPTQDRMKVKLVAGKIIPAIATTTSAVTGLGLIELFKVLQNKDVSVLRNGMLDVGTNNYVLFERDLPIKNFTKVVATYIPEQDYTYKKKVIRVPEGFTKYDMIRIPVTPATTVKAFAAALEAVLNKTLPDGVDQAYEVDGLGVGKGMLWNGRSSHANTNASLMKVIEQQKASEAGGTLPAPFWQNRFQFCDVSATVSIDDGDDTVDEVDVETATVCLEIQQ
Briefly: Leishmania donovani Ubiquitin Activating Enzyme (LdE1). It counts as functional. Conditions: 30 µM.

In assay [3] the target is AMP-activated protein kinase, AMPK (Homo sapiens) (UniProt P54646+O43741+P54619+Q9UGJ0+Q9Y478+Q13131+Q9UGI9). The assay can be described thus: AMP-dependent Kinase enzyme assay. An in vitro enzyme assay that detects ADP turnover that is directly proportional to AMPK activity. This uses naive AMPK that is activated during the assay with MK-8722. The conditions noted are these: 30 µM. The class given is functional.

Assay [4] has as its target Sialic acid-binding Ig-like lectin 9 (Homo sapiens) (UniProt Q9Y336). Briefly: Hs-Siglec9 ALPHAscreen SOP 20170721. The conditions noted are these: 10 µM. A general note: Bead proximity is the source of the signal in Alpha formats.
The next assay deals with Trypanosoma cruzi. The assay can be described thus: Trypanosoma cruzi phosphomannomutase and mannose-1-phosphate guanylyltransferase assay. The class given is functional. The conditions noted are these: 10 µM.
For assay [5], the target named is T2, Arginase-2, mitochondrial (Homo sapiens) (UniProt P78540).
T2 sequence (whole entry): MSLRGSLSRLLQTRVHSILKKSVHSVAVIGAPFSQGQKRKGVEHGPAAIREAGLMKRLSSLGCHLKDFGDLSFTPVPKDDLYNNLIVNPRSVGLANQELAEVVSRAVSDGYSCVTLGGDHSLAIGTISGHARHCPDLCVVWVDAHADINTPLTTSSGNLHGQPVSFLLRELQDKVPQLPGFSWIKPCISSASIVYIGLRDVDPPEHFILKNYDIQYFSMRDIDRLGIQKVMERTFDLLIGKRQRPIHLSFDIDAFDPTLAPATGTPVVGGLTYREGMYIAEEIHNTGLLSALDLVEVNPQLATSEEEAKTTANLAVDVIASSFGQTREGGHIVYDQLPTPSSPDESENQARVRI
Briefly: in vitro enzyme assay to detect the production of urea directly proportional to the activity of Arginase II. Note: in the data most compounds retested in dose-response had high values. The conditions noted are these: 33.3 µM. The class given is functional.

Assay [6] concerns the target T3, Proteasome subunit beta (Trypanosoma cruzi) (UniProt O96673).
T3 sequence (whole entry): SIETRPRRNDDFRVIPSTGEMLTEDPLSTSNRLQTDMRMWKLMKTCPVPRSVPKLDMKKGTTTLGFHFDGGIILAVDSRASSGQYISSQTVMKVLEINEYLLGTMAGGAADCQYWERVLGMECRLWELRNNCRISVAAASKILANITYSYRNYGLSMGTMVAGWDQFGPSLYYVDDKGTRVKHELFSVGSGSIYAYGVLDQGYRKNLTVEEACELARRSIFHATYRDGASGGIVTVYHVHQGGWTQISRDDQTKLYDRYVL
The assay can be described thus: Trypanosoma cruzi proteasome chymotrypsin-like activity (TcProtChymo) assay. Note: in the data most compounds retested in dose-response had high values. Conditions: 9.37 µM. The class given is functional.

For another assay, the species on record is Homo sapiens. Briefly: To identify inhibition of the IFN signalling (Jak-Stat) pathway via expression of an eGFP reporter gene under the control of an IFN-stimulated response element (ISRE) containing MxA promoter. It counts as functional. Conditions: 30 µM.
Assay [7] addresses T4, Tyrosyl-tRNA synthetase, putative (Trypanosoma cruzi (strain CL Brener)) (UniProt Q4DSP6).
T4 sequence (whole entry): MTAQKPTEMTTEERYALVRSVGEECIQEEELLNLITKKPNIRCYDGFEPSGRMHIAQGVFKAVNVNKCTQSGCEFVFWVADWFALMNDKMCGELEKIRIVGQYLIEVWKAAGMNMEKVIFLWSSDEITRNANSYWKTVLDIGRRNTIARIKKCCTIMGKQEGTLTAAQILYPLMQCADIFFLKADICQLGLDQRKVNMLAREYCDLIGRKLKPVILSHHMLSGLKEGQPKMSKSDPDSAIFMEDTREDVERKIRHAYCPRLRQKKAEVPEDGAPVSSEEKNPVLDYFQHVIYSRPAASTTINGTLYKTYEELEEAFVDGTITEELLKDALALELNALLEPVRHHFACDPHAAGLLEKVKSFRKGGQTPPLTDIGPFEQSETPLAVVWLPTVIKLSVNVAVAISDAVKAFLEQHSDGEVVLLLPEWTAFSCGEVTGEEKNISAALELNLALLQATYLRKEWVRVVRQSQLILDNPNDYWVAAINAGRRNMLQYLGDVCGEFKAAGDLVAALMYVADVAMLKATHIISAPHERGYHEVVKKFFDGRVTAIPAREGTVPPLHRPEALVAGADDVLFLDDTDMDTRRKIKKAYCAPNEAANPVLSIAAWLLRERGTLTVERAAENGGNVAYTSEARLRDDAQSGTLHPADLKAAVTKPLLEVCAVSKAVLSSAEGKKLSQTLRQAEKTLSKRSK
The assay can be described thus: Trypanosoma cruzi tyrosyl tRNA synthetase (TcYRS) _High Tyrosine SOP. Note: in the data most compounds retested in dose-response had high values. The class given is functional. Conditions: 30 µM.

The target of assay [8] is T4, Tyrosyl-tRNA synthetase, putative (Trypanosoma cruzi (strain CL Brener)). The assay can be described thus: Trypanosoma cruzi tyrosyl tRNA synthetase (TcYRS) SOP. It counts as functional. Conditions: 30 µM.
Assay [9] concerns the target Chromo domain-containing protein 1 (Saccharomyces cerevisiae (strain ATCC 204508 / S288c) (Baker's yeast)) (UniProt P32657). Briefly: ScCHD-1 Enzyme Inhibition Assay. Note: in the data most compounds retested in dose-response had high values. It counts as functional. The conditions noted are these: 30 µM.

For some of these results: Results with a measured potency or affinity are listed apart.

Protein translocase subunit SecA (Escherichia coli (strain K12)), sequence (P10408 whole entry): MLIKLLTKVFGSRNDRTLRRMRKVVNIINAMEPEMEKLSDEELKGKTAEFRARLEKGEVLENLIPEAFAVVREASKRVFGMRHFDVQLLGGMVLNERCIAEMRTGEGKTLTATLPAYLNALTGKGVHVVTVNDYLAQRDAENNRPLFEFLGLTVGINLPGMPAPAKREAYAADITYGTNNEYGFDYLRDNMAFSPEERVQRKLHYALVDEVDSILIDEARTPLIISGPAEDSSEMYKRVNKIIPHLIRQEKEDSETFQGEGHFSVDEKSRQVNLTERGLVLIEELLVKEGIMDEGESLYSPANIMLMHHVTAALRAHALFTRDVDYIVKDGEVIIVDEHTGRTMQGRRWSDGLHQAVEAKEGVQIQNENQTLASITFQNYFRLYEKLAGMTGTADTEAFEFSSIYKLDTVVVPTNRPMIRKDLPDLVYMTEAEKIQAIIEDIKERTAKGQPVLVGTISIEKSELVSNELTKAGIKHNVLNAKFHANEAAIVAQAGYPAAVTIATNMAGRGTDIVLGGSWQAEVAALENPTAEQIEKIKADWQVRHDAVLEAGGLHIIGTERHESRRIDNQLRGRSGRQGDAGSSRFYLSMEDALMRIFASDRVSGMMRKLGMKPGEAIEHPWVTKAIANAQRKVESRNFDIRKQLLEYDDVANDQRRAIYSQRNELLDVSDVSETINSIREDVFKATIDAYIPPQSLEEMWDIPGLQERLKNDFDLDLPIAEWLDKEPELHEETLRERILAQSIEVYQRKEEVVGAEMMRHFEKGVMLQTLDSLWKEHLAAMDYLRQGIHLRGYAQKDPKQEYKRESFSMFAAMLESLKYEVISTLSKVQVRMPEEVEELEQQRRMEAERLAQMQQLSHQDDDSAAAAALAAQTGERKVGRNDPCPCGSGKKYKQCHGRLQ
Chromo domain-containing protein 1 (Saccharomyces cerevisiae (strain ATCC 204508 / S288c) (Baker's yeast)), sequence (P32657 whole entry, the tested form may be a part): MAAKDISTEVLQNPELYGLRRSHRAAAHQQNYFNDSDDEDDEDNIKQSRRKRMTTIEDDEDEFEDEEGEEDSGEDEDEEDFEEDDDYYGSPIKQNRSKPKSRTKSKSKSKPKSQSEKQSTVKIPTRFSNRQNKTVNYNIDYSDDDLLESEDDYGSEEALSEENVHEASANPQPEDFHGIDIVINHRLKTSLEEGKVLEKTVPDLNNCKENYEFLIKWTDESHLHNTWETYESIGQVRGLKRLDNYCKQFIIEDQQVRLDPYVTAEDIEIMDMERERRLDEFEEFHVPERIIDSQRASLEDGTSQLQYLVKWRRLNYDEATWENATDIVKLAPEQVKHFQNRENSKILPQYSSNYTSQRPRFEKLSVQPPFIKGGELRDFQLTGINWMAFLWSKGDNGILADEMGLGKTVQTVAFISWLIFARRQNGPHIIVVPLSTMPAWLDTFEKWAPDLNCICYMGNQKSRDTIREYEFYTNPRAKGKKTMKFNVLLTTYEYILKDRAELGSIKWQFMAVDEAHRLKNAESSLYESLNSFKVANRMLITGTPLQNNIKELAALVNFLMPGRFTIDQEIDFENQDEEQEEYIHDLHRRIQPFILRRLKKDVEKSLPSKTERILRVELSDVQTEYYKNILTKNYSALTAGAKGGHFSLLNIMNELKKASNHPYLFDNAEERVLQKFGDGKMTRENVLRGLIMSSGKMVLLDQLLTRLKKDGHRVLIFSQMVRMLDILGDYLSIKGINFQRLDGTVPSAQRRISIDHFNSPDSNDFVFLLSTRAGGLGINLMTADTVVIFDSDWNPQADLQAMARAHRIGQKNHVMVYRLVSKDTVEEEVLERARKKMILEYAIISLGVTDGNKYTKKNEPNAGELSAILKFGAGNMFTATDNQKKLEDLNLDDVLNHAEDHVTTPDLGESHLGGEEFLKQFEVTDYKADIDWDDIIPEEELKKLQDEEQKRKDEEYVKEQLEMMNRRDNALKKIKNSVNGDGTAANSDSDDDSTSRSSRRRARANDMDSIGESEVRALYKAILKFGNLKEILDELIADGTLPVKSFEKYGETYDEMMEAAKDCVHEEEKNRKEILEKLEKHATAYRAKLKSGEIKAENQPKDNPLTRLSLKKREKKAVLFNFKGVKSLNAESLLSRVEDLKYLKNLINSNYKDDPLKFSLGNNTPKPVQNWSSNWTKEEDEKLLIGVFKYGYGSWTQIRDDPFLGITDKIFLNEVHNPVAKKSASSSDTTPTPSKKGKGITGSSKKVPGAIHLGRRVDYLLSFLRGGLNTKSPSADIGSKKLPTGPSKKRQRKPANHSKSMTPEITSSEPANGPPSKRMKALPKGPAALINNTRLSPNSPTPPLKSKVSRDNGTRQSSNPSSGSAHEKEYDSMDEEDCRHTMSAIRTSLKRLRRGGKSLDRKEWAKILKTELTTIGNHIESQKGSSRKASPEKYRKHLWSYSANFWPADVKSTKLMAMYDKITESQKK
Sialic acid-binding Ig-like lectin 9 (Homo sapiens), sequence (Q9Y336 whole entry): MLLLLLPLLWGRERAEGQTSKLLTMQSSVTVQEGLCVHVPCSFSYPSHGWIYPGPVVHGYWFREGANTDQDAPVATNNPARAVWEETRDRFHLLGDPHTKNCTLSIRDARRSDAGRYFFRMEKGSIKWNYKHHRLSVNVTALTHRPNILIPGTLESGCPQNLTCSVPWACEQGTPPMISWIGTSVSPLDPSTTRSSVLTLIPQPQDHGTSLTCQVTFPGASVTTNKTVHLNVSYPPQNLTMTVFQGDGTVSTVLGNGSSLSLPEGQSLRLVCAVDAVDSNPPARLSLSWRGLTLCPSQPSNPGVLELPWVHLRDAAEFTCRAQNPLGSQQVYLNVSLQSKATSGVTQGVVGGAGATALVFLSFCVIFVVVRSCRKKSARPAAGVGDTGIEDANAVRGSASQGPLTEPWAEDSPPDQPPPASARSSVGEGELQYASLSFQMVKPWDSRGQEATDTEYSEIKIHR

Take `CNC(=O)C(NC(=O)c1nccn2ccnc12)c1ccc(F)c(F)c1` (stereo unspecified): the Percent Effect in assay [1] is -5.39%; in [2], 13.5%; in assay [3] it was -2.95%; in assay [4], 5.66%; in the assay with Trypanosoma cruzi it was 5.27%; in [5], 16.2%. Besides, the Percent Effect in assay [6] is 19%; in the assay filed under Homo sapiens it was -10.6%; in assay [7], 5.94%; in assay [8], 15.8%; in [9], 23.6%.

Consider `Cn1c(Cn2cccn2)nnc1C1CCCN(c2ccncc2)C1` (stereo unspecified), for which the Percent Effect in assay [1] was -2.64%; in [2] it was 2.7%; in assay [3], -4%; in assay [4] it was 11.4%; in the assay with Trypanosoma cruzi, 3.86%; in [5], -1.43%. Further, the Percent Effect was 17.6% in assay [6]; 11.9% in the assay listed under Homo sapiens; 6.88% in [7]; 19.5% in assay [8]; -1.63% in assay [9].

On to `Cc1ncsc1CCC(=O)NCc1cc2n(n1)CCN(C(=O)N(C)C)C2`, for which the Percent Effect in assay [1] was -0.664%; in assay [2] it was 1.39%; in [3], -1.68%; in assay [4] it was -4.18%; with Trypanosoma cruzi, -4.96%; in assay [5] it was 3.97%. Moreover, the Percent Effect in assay [6] is 15.3%; in the assay filed under Homo sapiens, 6.29%; in assay [7], 3.16%; in assay [8], 2.56%; in assay [9], -1.68%.

Consider `Cc1ccccc1-c1cncc(C2CCN(C)CC2)n1`, for which the Percent Effect in assay [1] is -3.38%; in assay [2] it was -6.76%; in [3], 8.25%; in [4], 2.29%; with Trypanosoma cruzi it was 5.73%; in assay [5] it was -1.62%. In addition, the Percent Effect was -0.624% in assay [6]; -1.24% in the assay listed under Homo sapiens; 5.38% in [7]; 3.9% in assay [8]; -11.8% in assay [9].

For `Cc1ccc(O)c(CNC2CCc3nc(C(C)C)nn3C2)n1` (stereo unspecified), the Percent Effect in assay [1] is -9.46%; in assay [2] it was 13.2%; in assay [3], 2.66%; in assay [4], 6.11%; in the assay on Trypanosoma cruzi it was 3.02%; in [5] it was -5.92%. The Percent Effect is 8.15% in assay [6]; -5.66% in the assay filed under Homo sapiens; 1.06% in assay [7]; 10.4% in assay [8]; -14.7% in assay [9].

In the case of `CC1=Nc2c(c(=O)[nH]n2C(C)C)C(c2cccs2)S1` (stereo unspecified), the Percent Effect was -7.07% in assay [1]; -1.33% in assay [2]; 2.48% in assay [3]; 1.91% in [4]; 0.197% with Trypanosoma cruzi; -3.7% in assay [5]. The Percent Effect was 9.8% in assay [6]; 11.9% in the assay filed under Homo sapiens; 19.1% in assay [7]; 25.6% in assay [8]; -2.82% in [9].

On to `c1cnnc(N2CCCC(NCc3ccc(-n4cccn4)cc3)C2)c1` (stereo unspecified), for which the Percent Effect in assay [1] is -0.865%; in assay [2], -5.2%; in [3], 14.6%; in [4], 4.94%; with Trypanosoma cruzi, -0.686%; in assay [5], 1.9%. The Percent Effect was 1.7% in [6]; 20.3% in the assay listed under Homo sapiens; 0.952% in [7]; 7.06% in assay [8]; -7.51% in [9].

Regarding `COc1cc(CC(O)CO)c(OC)c2c1OCO2` (stereo unspecified), the Percent Effect in assay [1] is -6.55%; in assay [2], 14.7%; in assay [3] it was -12.3%; in assay [4], 4.03%; in the assay with Trypanosoma cruzi, 6.29%; in assay [5], -12.5%. For the same molecule, the Percent Effect in [6] is 9.8%; in the assay filed under Homo sapiens, 5.7%; in assay [7], 8.47%; in [8] it was 15.4%; in [9] it was -21.2%.

Regarding `CS(=O)(=O)N1CCCC12CCCN(S(=O)(=O)c1ccc(F)cc1)C2` (stereo unspecified), the Percent Effect is -3.85% in assay [1]; 5.41% in [2]; -33.3% in assay [3]; -0.0111% in assay [4]; -5.18% in the assay with Trypanosoma cruzi; 1.24% in assay [5]. Further, the Percent Effect in [6] was 10.7%; in the assay listed under Homo sapiens it was -4.37%; in assay [7], 6.45%; in assay [8], 6.17%; in assay [9], -9.7%.

`NC(=O)c1csc(C(=O)N2CCCCC2Cn2cccn2)c1` (stereo unspecified): the Percent Effect in [1] is -5.35%; in [2], 13.5%; in assay [3], 1.44%; in assay [4] it was 6.12%; with Trypanosoma cruzi, -0.279%; in assay [5], -3.88%. Besides, the Percent Effect in [6] was found to be 0.539%; in the assay listed under Homo sapiens, 16.2%; in [7] it was 5.94%; in assay [8], 13.4%; in assay [9] it was 1.19%.

In the case of `CS(=O)(=O)N1CCC(C(=O)NC(Cc2ccsc2)c2nccs2)CC1` (stereo unspecified), the Percent Effect in assay [1] is -5.37%; in assay [2] it was 9.46%; in [3], 6.1%; in assay [4], -1.37%; in the assay with Trypanosoma cruzi, -3.36%; in assay [5], -1.16%. For the same molecule, the Percent Effect was found to be 2.65% in assay [6]; 12.9% in the assay filed under Homo sapiens; 0% in assay [7]; 11.7% in assay [8]; 2.8% in assay [9].
